# Assay results: the OligoGym collection
# Tests used:
# Assay in all cases: pooled miR-30 sensor sort-seq; sequence = guide strand
# Conditions in all cases: shRNA
# [1] = molecular target: SLC44A2
# [2] = molecular target: SLC50A1
# [3] = molecular target: SLC45A3
# [4] = molecular target: SLC39A3
# [5] = molecular target: SLC39A12
# [6] = molecular target: SLC7A11
# [7] = molecular target: SLCO4C1
# [8] = molecular target: SMYD3
# [9] = molecular target: SNX29
# [10] = molecular target: SOHLH2
# [11] = molecular target: SOCS2
# [12] = molecular target: SNX32
# [13] = molecular target: SPRR2B
# [14] = molecular target: SPOPL
# [15] = molecular target: SPSB2
# Also: reference of the scale not given here.
sequence,measurement,setting,value
TGTAGCAGTGAAATATTCCGTA,sensor-assay potency score (higher = more potent),[1],0.424
TTGTTGGTCTTGTTCAAGGGTT,sensor-assay potency score (higher = more potent),[1],-0.803
TTCCTGTCTTGCTCCTGGGGGT,sensor-assay potency score (higher = more potent),[2],-0.7
TTTGGGCAGGAACACCTGCTTC,sensor-assay potency score (higher = more potent),[3],-1.54
TTAAAAAGTAGCAGTGCTCTGA,sensor-assay potency score (higher = more potent),[4],0.00339
TAGGTGGGTAGTCTGGTCTGAT,sensor-assay potency score (higher = more potent),[4],-0.578
TAGTCGGTGCTGATGTGGCCGA,sensor-assay potency score (higher = more potent),[4],-1.33
TACCTTTTCCCTCACAGCGGGC,sensor-assay potency score (higher = more potent),[4],-1.41
AAAGGTTAGCAGGTTGACCAGC,sensor-assay potency score (higher = more potent),[3],-0.476
TCTTGTCAAATACTACCTGTGT,sensor-assay potency score (higher = more potent),[3],-0.281
TCAGTGTTGAAAATGCATCAGA,sensor-assay potency score (higher = more potent),[4],-0.941
TTTGATACAAGTACTTCTGGTC,sensor-assay potency score (higher = more potent),[5],0.47
TTACCTTTTCCCTCACAGCGGG,sensor-assay potency score (higher = more potent),[4],-0.333
AAGGTCATGAGTGCCATCCAGC,sensor-assay potency score (higher = more potent),[3],-1.03
TTACTTGTTTCTCGCAGTCTGG,sensor-assay potency score (higher = more potent),[1],-0.794
TGAACTTCTCCTCTACCCCCAC,sensor-assay potency score (higher = more potent),[3],-0.547
TTATAGTACTCAAAGTCCCGGG,sensor-assay potency score (higher = more potent),[1],0.0732
TATAGTACTCAAAGTCCCGGGA,sensor-assay potency score (higher = more potent),[1],-0.338
TATTCTGTAAAGTAGTCTGGGG,sensor-assay potency score (higher = more potent),[5],-0.404
TTCATCATAGTGTCTCCGGGCC,sensor-assay potency score (higher = more potent),[3],0.0522
TCAGACACAAACACCGTCCTTC,sensor-assay potency score (higher = more potent),[1],0.677
TACTTGTTTCTCGCAGTCTGGA,sensor-assay potency score (higher = more potent),[1],-0.0969
TAGCTGTTAACCCTGAGCCTGG,sensor-assay potency score (higher = more potent),[3],-0.971
TTAATTAGCTGCATAACTCCAG,sensor-assay potency score (higher = more potent),[6],0.313
TTCAGTAACAAAGTTGAGGTAA,sensor-assay potency score (higher = more potent),[6],0.0391
TTATTTAAAAAGTATCACCTTA,sensor-assay potency score (higher = more potent),[7],0.0246
TATATGATTCAGATACACCAGC,sensor-assay potency score (higher = more potent),[7],-0.633
TAGAATCAAATCTTCAATCAGG,sensor-assay potency score (higher = more potent),[8],-0.0994
TTCTTTCGTAGGAGCTTGCGAG,sensor-assay potency score (higher = more potent),[9],-0.569
TATATTTCACATAATCAACTGT,sensor-assay potency score (higher = more potent),[10],0.64
TTTCTTTCGTAGGAGCTTGCGA,sensor-assay potency score (higher = more potent),[9],-0.585
TTTGGCTTCATTAACAGTCATA,sensor-assay potency score (higher = more potent),[11],-0.491
TTTTATCCGGATGTAGACCTGA,sensor-assay potency score (higher = more potent),[9],0.194
TTGACCTTCTCTTTTCAGCATC,sensor-assay potency score (higher = more potent),[9],-0.863
TAACTTGTGGTGCAAACTCCTG,sensor-assay potency score (higher = more potent),[9],-1.57
TAAGGAGCTGTCTCCCTGCAGA,sensor-assay potency score (higher = more potent),[12],-1.06
TTAGCTGGTTGACTTCCTGTGT,sensor-assay potency score (higher = more potent),[12],0.0166
AATTTGAGGAAGCTCGTCCTTA,sensor-assay potency score (higher = more potent),[12],-0.0375
TGAACAGTGAATTTCACCTTGT,sensor-assay potency score (higher = more potent),[12],0.317
TATTGTTAGTAGGTAGTCTGAA,sensor-assay potency score (higher = more potent),[11],0.147
TTGAACAGTGAATTTCACCTTG,sensor-assay potency score (higher = more potent),[12],0.337
TTCTCGAACTCTGACAACGAAG,sensor-assay potency score (higher = more potent),[10],-1.44
TACTTGTTTTGTAACTTGTGGT,sensor-assay potency score (higher = more potent),[9],0.289
TTCGAAGATTAGTTGGTCCAGC,sensor-assay potency score (higher = more potent),[11],0.103
TTGAGCACCTCGTTCTCTCTGG,sensor-assay potency score (higher = more potent),[9],-0.561
TTGGACTTTGAGCACCTCGTTC,sensor-assay potency score (higher = more potent),[9],-0.779
TTCATCGTCTTTTATCCGGATG,sensor-assay potency score (higher = more potent),[9],-0.658
TAATCTTTTAGTCTTGTTGGTA,sensor-assay potency score (higher = more potent),[11],-0.175
TTGCACATCTGAACATAGTAGT,sensor-assay potency score (higher = more potent),[11],0.207
TAGATTGTCAAACTGCGCCCAG,sensor-assay potency score (higher = more potent),[10],-0.465
TATGTTTGCAAATAGTTTCTGT,sensor-assay potency score (higher = more potent),[10],0.299
TATCCTTGCACATCTGAACATA,sensor-assay potency score (higher = more potent),[11],-1.25
TTCGTGCATCGCAACTGTCTTC,sensor-assay potency score (higher = more potent),[12],-0.785
AACTTCTCCATCAACACTCCAA,sensor-assay potency score (higher = more potent),[9],0.0779
TTTTCCGTCTTGGTATTCGATT,sensor-assay potency score (higher = more potent),[11],-1.45
TTTGAGCTCCAGCTCTGCCAGC,sensor-assay potency score (higher = more potent),[12],-1.19
TTCTTCAGCAATTTCTCCCGGC,sensor-assay potency score (higher = more potent),[9],0.0945
TGCGTCAGAAATCTCCACCTGT,sensor-assay potency score (higher = more potent),[12],0.185
TAGTAGGTAGTCTGAATGCGAG,sensor-assay potency score (higher = more potent),[11],-0.794
TTTGAGGGACATGTTGTCCAGT,sensor-assay potency score (higher = more potent),[10],-0.779
TTAACAGTCATACTTCCCCAGT,sensor-assay potency score (higher = more potent),[11],-1.23
TACTCCAACAGGAAGGTCCTCT,sensor-assay potency score (higher = more potent),[12],0.509
TTCTGGAGCTGCTTTCTCCGTT,sensor-assay potency score (higher = more potent),[9],-0.513
TTAGTAGGTAGTCTGAATGCGA,sensor-assay potency score (higher = more potent),[11],-0.295
TTTCGAAAAGAGGAGACCCGGC,sensor-assay potency score (higher = more potent),[12],-0.633
TTCTCTTTTACATAGCTGCATT,sensor-assay potency score (higher = more potent),[11],-0.899
TTAAGCTTGGATTTGACACATA,sensor-assay potency score (higher = more potent),[11],-1
TTCTGTAGCTTTTCCCTCGAAG,sensor-assay potency score (higher = more potent),[12],-0.129
TTGATGGAACTCTCACAGCTTC,sensor-assay potency score (higher = more potent),[10],-0.632
TTAGAAAGGAAACCTTTTGCTA,sensor-assay potency score (higher = more potent),[13],-0.743
TTGAACTTTTTAACACTTCACC,sensor-assay potency score (higher = more potent),[14],-1.27
ATGTTCTCTGAACAGTCTTTGG,sensor-assay potency score (higher = more potent),[15],-1.78
TAGCAGACTGTCATAGCCTTGA,sensor-assay potency score (higher = more potent),[15],-0.29
TTTGCTATCAGGGAACATCATG,sensor-assay potency score (higher = more potent),[13],-1.04
TTCTTCGCACATGACCTTCAGC,sensor-assay potency score (higher = more potent),[14],-0.607
TTCCCAGGCACACAGCTGCAGC,sensor-assay potency score (higher = more potent),[13],-1.61
TATGAATCCATGATAAGCTTTG,sensor-assay potency score (higher = more potent),[13],-0.839
TAAAAACTGGAGATCGAGCTGC,sensor-assay potency score (higher = more potent),[14],0.265
TAGCGTAGCCCAGAGTTCCCTC,sensor-assay potency score (higher = more potent),[15],-0.633
TTCTCTGAACAGTCTTTGGGGT,sensor-assay potency score (higher = more potent),[15],-0.466
TACTACTTTAACCTGTGTGTAA,sensor-assay potency score (higher = more potent),[14],-0.323
TGTAACACCAGCTTTCTGCTAT,sensor-assay potency score (higher = more potent),[14],0.257
TCTTTCTGCTGAAGCTCTGGGA,sensor-assay potency score (higher = more potent),[13],-0.772
TTAACCTGTGTGTAACACCAGC,sensor-assay potency score (higher = more potent),[14],-0.559
